A short description of assay [1]: NCI Yeast Anticancer Drug Screen. Data for the rad50 strain (AID 155).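 Further: 0% = growth of vehicle-only cultures of the same strain.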 As to conditions: S. cerevisiae rad50 strain growth inhibition; at 50.0 µM; stronger effect = higher value. The method, boiled down: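 Genetically altered yeast (DNA repair pathway); compound treatment; growth inhibition vs vehicle ctrl.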
Assay [2] is described as follows: NCI Yeast Anticancer Drug Screen. Data for the mec2-1 strain (AID 157). As to conditions: S. cerevisiae mec2-1 strain, at 50.0 µM, stronger effect = higher value. The procedure, abridged:
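Readout is yeast growth inhibition, normalised to vehicle-treated controls, in the mec2-1 strain exposed to compound.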

Assay [3] can be described thus: NCI Yeast Anticancer Drug Screen. Data for the sgs1 mgt1 strain (AID 161).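 Further: 0% = growth of cultures given vehicle only.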 The conditions noted are these: S. cerevisiae sgs1 mgt1 strain, at 50.0 µM, stronger effect = higher value. The procedure, abridged:
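This yeast growth screen uses a strain with defined DNA-repair lesions; compound-treated growth is compared with vehicle-treated growth.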

The nature of assay [4]: NCI Yeast Anticancer Drug Screen. Data for the cln2 rad14 strain (AID 165).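 Further: 0% = growth equal to vehicle treated cultures.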 As to conditions: S. cerevisiae cln2 rad14 strain, at 50.0 µM, stronger effect = higher value. The procedure, abridged:
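Relative to vehicle controls, growth inhibition of compound-treated cln2 rad14 yeast was recorded.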

Assay [5] in a line: NCI Yeast Anticancer Drug Screen. Data for the bub3 strain (AID 167). The conditions noted are these: S. cerevisiae bub3 mutant strain, at 50.0 µM, stronger effect = higher value. The method, boiled down: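 Yeast carrying a defined mutation is treated with each compound, and growth is compared with that of vehicle-exposed cells to give inhibition.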
Assay [6] in a line: NCI Yeast Anticancer Drug Screen. Data for the mlh1 rad18 strain (AID 175). As to conditions: S. cerevisiae mlh1 rad18 strain growth inhibition; at 50.0 µM; stronger effect = higher value. The procedure, abridged:
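Test agents were incubated with a yeast strain of defined genotype (DNA damage repair defect). Inhibition of growth was derived by comparison with vehicle-exposed cultures.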

This is an account of results in PubChem BioAssay (NCI).

About 79,000 compounds went through this panel and 15% of them were active in at least one assay; those are over-represented in the sample as a whole. Values without a mark were called inactive. Calls of active or inactive are those of the source. No stated cut-off is given here; in the data, active means growth inhibition above about 70%; inactive means the rest.

For `CC(C)(C)C(=O)Nc1ccccc1`, the growth inhibition in assay [1] was 37.7%; in assay [2], 17%; in assay [3] it was 0.2%; in assay [4], 1.55%; in assay [5], -12.4%; in assay [6], 23%.
As to `C=C1CN(CCc2ccccc2)C(=S)S1`, the growth inhibition was 55.6% in assay [1]; 19.1% in assay [2]; 22.4% in assay [3]; 3.65% in assay [4]; 1.35% in assay [5]; 11.4% in assay [6].
As for `OC/C=C(\I)CCCOCOCc1ccccc1`, the growth inhibition in assay [1] is -14.4%; in assay [2] it was -4.35%; in assay [3], -7.35%; in assay [4], -18.4%; in assay [5], -10.5%; in assay [6] it was -36.2%.
As for `NC(=O)c1n[nH]c(C2OC(CO)C(O)C2O)n1` (configuration not stated), the growth inhibition in assay [1] was -1.5%; in assay [2], -6.8%; in assay [3], 0.9%; in assay [4], -15.7%; in assay [5], 5.75%; in assay [6] it was -7.5%.
Regarding `c1ccc(C2OCCO2)cc1`, the growth inhibition was 4.05% in assay [1]; -15.2% in assay [2]; -6.7% in assay [3]; 6.6% in assay [4]; -0.2% in assay [5]; 10.4% in assay [6].
`O=C1c2ccccc2-c2cccc3ccc(-c4ccccc4)c1c23`: the growth inhibition in assay [1] is 4.85%; in assay [2], 1.9%; in assay [3] it was -10.2%; in assay [4], -2.85%; in assay [5], -7.25%; in assay [6], 12.5%.
Consider `N#C/C(=C\c1c(Cl)cccc1Cl)c1nc(-c2ccc(Cl)cc2)cs1`, for which the growth inhibition is -32.4% in assay [1]; -40.6% in assay [2]; -25.5% in assay [3]; -23.6% in assay [4]; -17.4% in assay [5]; -32.9% in assay [6].
As for `COc1ccc(CCn2nnc3ccccc3c2=O)cc1OC`, the growth inhibition in assay [1] is -4.1%; in assay [2] it was -33.1%; in assay [3] it was -10.1%; in assay [4], 16.6%; in assay [5] it was -28.4%; in assay [6], -11.5%.
For the compound `CC(C)CC1=C(N(C)C)C(=O)C=C(N(C)C)C1=O`, the growth inhibition in assay [1] is -0.35%; in assay [2], -9.4%; in assay [3] it was 10.2%; in assay [4], -5.65%; in assay [5], -9.85%; in assay [6] it was -13.4%.
With `C(=C\c1ccc2ccccc2c1)/c1ccc2ccccc2c1`, the growth inhibition in assay [1] was 6.75%; in assay [2], 25.6%; in assay [3] it was 16.6%; in assay [4], 63.5%; in assay [5], 6.85%; in assay [6] it was 31.4%.
Regarding `O=c1nc(N2CCSCC2)ccn1C1OC(CO)C(O)C1O` (configuration not stated), the growth inhibition is -6.5% in assay [1]; -6.7% in assay [2]; -8.45% in assay [3]; -5.75% in assay [4]; -3.5% in assay [5]; -2.25% in assay [6].
For the compound `CC1CN=C(N(Cc2ccccc2)C(=O)Nc2ccc(Cl)c(Cl)c2)S1` (configuration not stated), the growth inhibition was -4.25% in assay [1]; 27.9% in assay [2]; -0.35% in assay [3]; 26.7% in assay [4]; -0.65% in assay [5]; 0.35% in assay [6].
As for `Clc1ccc(SCc2csc(-c3ccc(Cl)cc3)n2)cc1`, the growth inhibition was -27.5% in assay [1]; -41.8% in assay [2]; -19.1% in assay [3]; -27.8% in assay [4]; -6.8% in assay [5]; -29.8% in assay [6].
As to `OC(C/C(=N\Nc1ccccc1)c1ccc(F)cc1)(C(F)(F)F)C(F)(F)F`, the growth inhibition is 98.3% (active) in assay [1]; 98.8% (active) in assay [2]; 98.5% (active) in assay [3]; 97.8% (active) in assay [4]; 98.3% (active) in assay [5]; 98.6% (active) in assay [6].
On to `[O-][n+]1c2ccccc2[n+]([O-])c2cc(O)ccc21`, for which the growth inhibition in assay [1] was 20.4%; in assay [2] it was -4.05%; in assay [3], 12.7%; in assay [4] it was -1.3%; in assay [5], 17.1%; in assay [6], 50.8%.
In the case of `CCC1OC(=O)CC(O)C(C)C(OC2OC(C)C(O)C(N(C)C)C2O)C(CC=O)CC(C)C(=O)/C=C/C2(C)OC2C1C` (configuration not stated), the growth inhibition in assay [1] is -13.4%; in assay [2] it was -43%; in assay [3], -23.5%; in assay [4], -18.7%; in assay [5] it was -28.9%; in assay [6], -36.4%.
Take `CCSc1nc(C)cc(=O)[nH]1`: the growth inhibition was 28% in assay [1]; -1.35% in assay [2]; 9.6% in assay [3]; 6.15% in assay [4]; 13.2% in assay [5]; 27.9% in assay [6].
Consider `CCCCOc1ccc(CCOC(C)=O)cc1`, for which the growth inhibition in assay [1] was 6.5%; in assay [2] it was -14.4%; in assay [3], 1.7%; in assay [4] it was -25.3%; in assay [5], -15%; in assay [6] it was -20.8%.
`O=C(Nc1ccc(Cl)c(Cl)c1)OCC1CC2C=CC1C2` (configuration not stated): the growth inhibition in assay [1] is 95.2% (active); in assay [2], 97.8% (active); in assay [3], 97.3% (active); in assay [4] it was 94.8% (active); in assay [5], 94.9% (active); in assay [6], 95% (active).
As for `O=C(O)c1c(O)c(O)cc2ccccc12`, the growth inhibition in assay [1] is 24.1%; in assay [2], -17.8%; in assay [3], -13.4%; in assay [4], -51.5%; in assay [5], 25.6%; in assay [6], 23.4%.
Take `CCOC(=O)C1(C)OC1c1ccc([N+](=O)[O-])cc1` (configuration not stated): the growth inhibition in assay [1] is -16.3%; in assay [2], 5.45%; in assay [3] it was -4.5%; in assay [4] it was -15.6%; in assay [5], -9.85%; in assay [6], -9.85%.
Take `O=S(=O)([O-])c1ccc2c(c1)-c1nc-2nc2[n-]c(nc3nc(nc4[n-]c(n1)c1ccc(S(=O)(=O)[O-])cc41)-c1cc(S(=O)(=O)[O-])ccc1-3)c1ccc(S(=O)(=O)[O-])cc21.[Cu+2].[Na+]`: the growth inhibition is -13.7% in assay [1]; -40.1% in assay [2]; -23.8% in assay [3]; -16.2% in assay [4]; -34% in assay [5]; -94.2% in assay [6].
For the compound `COC1C(O)CC(OC2C(C)OC(Oc3cc(O)c4c(O)c5c(cc4c3)C[C@@H]([C@H](OC)C(=O)[C@@H](O)[C@@H](C)O)[C@H](OC3CC(OC4CC(OC6CC(C)(O)C(O)C(C)O6)C(O)C(C)O4)C(O)C(C)O3)C5=O)CC2OC(C)=O)OC1C` (some centres not stated), the growth inhibition in assay [1] is -7.9%; in assay [2] it was -3.45%; in assay [3], -32.9%; in assay [4], 10%; in assay [5], 2.45%; in assay [6] it was 0.4%.
With `CCOC(=O)c1ccc(NC(=S)N(CCC#N)C2CCCCC2)cc1`, the growth inhibition was 33.4% in assay [1]; 7.2% in assay [2]; 62.5% in assay [3]; 27.1% in assay [4]; 48.4% in assay [5]; 30.9% in assay [6].
Consider `CC(=O)Oc1cccc2c1C(=O)C1CC(O)C3(C=O)OC(C)(C)OC2(C)C13` (configuration not stated), for which the growth inhibition in assay [1] is 8.45%; in assay [2], -2.6%; in assay [3], 5.95%; in assay [4], 4.7%; in assay [5], -3.45%; in assay [6] it was 3.6%.
In the case of `CC1CNC(=O)C(=O)N1` (configuration not stated), the growth inhibition was -14.7% in assay [1]; -1.8% in assay [2]; 1.75% in assay [3]; -13.4% in assay [4]; -10.9% in assay [5]; -8.05% in assay [6].
With `COc1ccc(C(=O)OC2CCCC2)cc1`, the growth inhibition in assay [1] is 45.8%; in assay [2] it was 6.95%; in assay [3] it was 39.5%; in assay [4] it was -9.5%; in assay [5], 9.6%; in assay [6] it was 24.7%.
In the case of `CC(C)(c1cn(Cc2ccccc2)c2ccccc12)c1cn(Cc2ccccc2)c2ccccc12`, the growth inhibition in assay [1] was 39%; in assay [2], 4.2%; in assay [3], 17.9%; in assay [4], 21.1%; in assay [5], -4.05%; in assay [6], 10.8%.
Turning to `N#CCc1nc(-c2ccccc2)n[nH]1`, the growth inhibition in assay [1] was 11.2%; in assay [2], 4.55%; in assay [3] it was 13.1%; in assay [4], 5.6%; in assay [5], 4.5%; in assay [6], 11.7%.
Regarding `COC(CN1C(=O)CSC1=S)OC`, the growth inhibition in assay [1] was 10.8%; in assay [2], -1.65%; in assay [3], 27.1%; in assay [4], 17.2%; in assay [5], 29.1%; in assay [6], -6.8%.
In the case of `CC(C)CN1CC(C)C(=O)NC1=O` (configuration not stated), the growth inhibition in assay [1] is 1.4%; in assay [2] it was -3.4%; in assay [3], -2.45%; in assay [4], 3.85%; in assay [5] it was 1%; in assay [6], 5.4%.
As to `CCCCCO/C=C/CN1CCOCC1`, the growth inhibition in assay [1] is 8.85%; in assay [2], 15.2%; in assay [3] it was 3.1%; in assay [4], -8.5%; in assay [5], 11.8%; in assay [6], -3.2%.
As for `[N-]=[N+]=NC(=O)c1cccc2c1Cc1ccccc1-2`, the growth inhibition in assay [1] is 8.85%; in assay [2] it was 0.75%; in assay [3] it was -4.05%; in assay [4], -40.9%; in assay [5], -11.5%; in assay [6] it was -0.4%.
Regarding `Cc1ccc(CNc2ccccc2)cc1`, the growth inhibition in assay [1] was 18.9%; in assay [2] it was -6.45%; in assay [3], 27.3%; in assay [4] it was 8.8%; in assay [5], 14.7%; in assay [6], 7.55%.
Take `C=CCSc1nc2ccc(N3C(=O)CCC3=O)cc2s1`: the growth inhibition in assay [1] is 15.4%; in assay [2] it was -11.7%; in assay [3], -10.6%; in assay [4] it was 10.2%; in assay [5], 6.05%; in assay [6], 4%.
Regarding `NC(=O)c1ccc(I)cc1`, the growth inhibition in assay [1] is 1.75%; in assay [2], 9.3%; in assay [3], 4%; in assay [4], -30.1%; in assay [5], -37%; in assay [6], 8.25%.
For the compound `c1ccc2c(c1)oc1ccc3nsnc3c12`, the growth inhibition in assay [1] is 7.25%; in assay [2], -7.45%; in assay [3], 13.8%; in assay [4], -1.45%; in assay [5], 20.1%; in assay [6], -10.3%.
